Assay results published in PubChem BioAssay.
For some of these results: Results with a measured potency or affinity are listed apart. Activity calls are given as the source filed them. Unless noted, how the calls were made is not given here.

How the values were obtained:
[1] = antimalarial activity against Dd2 strain (AID 2302;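 active means growth inhibition above 50% at the single 2 µM test dose, taken to imply half-maximal potency below 2 µM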;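 further: 0% = DMSO untreated growth and 100% = chloroquine plus artemisinin killed control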); settings: P. falciparum Dd2 in RBCs, LDH growth readout, 72 h; at 2 µM; stronger effect = higher value
[2] = HepG2 cytotoxicity, primary screen, cytotoxicity control for P. falciparum antimalarial project, cell-based, ATP luminescence (AID 2303;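 active means inhibition above 50%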;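 further: 0% = DMSO wells and 100% = digitonin-killed cells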); settings: HepG2 viability, 24-48 h, at 10 µM, stronger effect = higher value
[3] = target: L-lactate dehydrogenase (Plasmodium falciparum (isolate CDC / Honduras)) (UniProt Q27743); assay: PfLDH activity inhibition – cell lysate, 3D7 strain, counter-screen for P. falciparum growth inhibition project (AID 2304);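 further: 0% = vehicle and 100% = reference inhibitor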; settings: P. falciparum 3D7 crude extract, LDH APAD/NBT absorbance; at 2 µM; stronger effect = higher value
Chain of L-lactate dehydrogenase (Plasmodium falciparum (isolate CDC / Honduras)) (Q27743 whole entry, looked up): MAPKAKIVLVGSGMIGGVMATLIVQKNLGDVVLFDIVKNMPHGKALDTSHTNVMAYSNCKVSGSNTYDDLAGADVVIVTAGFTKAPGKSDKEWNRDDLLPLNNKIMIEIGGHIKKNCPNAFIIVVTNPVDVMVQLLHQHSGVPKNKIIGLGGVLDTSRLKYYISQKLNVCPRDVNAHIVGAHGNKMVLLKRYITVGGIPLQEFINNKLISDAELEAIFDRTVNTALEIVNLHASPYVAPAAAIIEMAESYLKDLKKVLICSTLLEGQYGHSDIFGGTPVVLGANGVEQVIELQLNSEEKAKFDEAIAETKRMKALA

[4] = inhibition of 3D7 malaria parasite growth – strain 3D7 (AID 2306);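 further: 0% = DMSO wells and 100% = chloroquine plus artemisinin control wells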; settings: P. falciparum 3D7 erythrocytic growth, LDH absorbance, 72 h; at 2 µM; stronger effect = higher value
[5] = target: Calcium-dependent protein kinase 1 (Plasmodium falciparum (isolate 3D7)) (UniProt P62344); assay: PfCDPK1 kinase inhibitors, biochemical, TCAMS library (AID 1159585; cut-off not given, nearly all actives have IC50 up to about 0.98 µM;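 further: inhibitors leave more ATP so luminescence rises with inhibition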); settings: recombinant PfCDPK1, Kinase-Glo ATP depletion luminescence
Chain of Calcium-dependent protein kinase 1 (Plasmodium falciparum (isolate 3D7)) (P62344 whole entry, looked up): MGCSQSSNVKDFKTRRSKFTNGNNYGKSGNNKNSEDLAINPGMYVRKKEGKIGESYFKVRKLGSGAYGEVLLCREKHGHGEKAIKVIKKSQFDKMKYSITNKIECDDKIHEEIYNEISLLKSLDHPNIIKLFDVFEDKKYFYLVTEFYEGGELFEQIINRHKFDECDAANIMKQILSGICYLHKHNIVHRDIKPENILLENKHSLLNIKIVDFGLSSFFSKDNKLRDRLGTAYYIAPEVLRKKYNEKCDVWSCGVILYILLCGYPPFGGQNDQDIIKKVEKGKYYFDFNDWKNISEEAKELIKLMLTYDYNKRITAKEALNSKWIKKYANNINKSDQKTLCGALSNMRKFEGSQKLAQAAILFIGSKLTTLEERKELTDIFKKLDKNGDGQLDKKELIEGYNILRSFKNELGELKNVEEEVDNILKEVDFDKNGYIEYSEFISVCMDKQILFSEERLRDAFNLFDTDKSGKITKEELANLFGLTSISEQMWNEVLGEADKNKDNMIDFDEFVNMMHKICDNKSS

[6] = target: Plasmodium falciparum protein kinase 6 (PK6, PF3D7_1337100) (UniProt Q8IDW1); assay: PfPK6 kinase inhibitors, biochemical, TCAMS library (AID 1159586); settings: recombinant PfPK6, Kinase-Glo ATP depletion luminescence
Chain of Plasmodium falciparum protein kinase 6 (PK6, PF3D7_1337100) (Q8IDW1 1-305): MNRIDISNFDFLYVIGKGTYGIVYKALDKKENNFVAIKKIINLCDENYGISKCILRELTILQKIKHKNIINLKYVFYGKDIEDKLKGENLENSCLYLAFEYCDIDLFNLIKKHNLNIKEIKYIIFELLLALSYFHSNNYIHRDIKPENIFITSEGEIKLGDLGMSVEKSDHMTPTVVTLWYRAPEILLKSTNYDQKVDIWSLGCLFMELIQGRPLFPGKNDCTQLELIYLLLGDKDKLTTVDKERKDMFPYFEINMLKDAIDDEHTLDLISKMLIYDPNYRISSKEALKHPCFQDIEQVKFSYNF

[7] = target: Protein kinase 7 (PK7), Plasmodium falciparum 3D7 (PF3D7_0213400) (UniProt Q7YTF7); assay: inhibition of Plasmodium PK7 catalytic activity – biochemical, TCAMS antimalarial set, Kinase-Glo luminescence (AID 1159587); settings: recombinant PfPK7, Kinase-Glo ATP depletion luminescence
Chain of Protein kinase 7 (PK7), Plasmodium falciparum 3D7 (PF3D7_0213400) (Q7YTF7 1-343): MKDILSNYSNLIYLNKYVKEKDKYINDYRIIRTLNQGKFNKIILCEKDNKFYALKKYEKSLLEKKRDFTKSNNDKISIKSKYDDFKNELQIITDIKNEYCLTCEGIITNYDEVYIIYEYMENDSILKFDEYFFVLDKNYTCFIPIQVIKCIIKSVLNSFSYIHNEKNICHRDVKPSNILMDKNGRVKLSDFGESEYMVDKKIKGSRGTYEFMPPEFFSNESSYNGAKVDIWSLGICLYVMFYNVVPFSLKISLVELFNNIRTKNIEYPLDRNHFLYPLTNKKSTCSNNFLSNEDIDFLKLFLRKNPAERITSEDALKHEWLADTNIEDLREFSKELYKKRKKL

[8] = target: Calcium-dependent protein kinase 4 (Plasmodium falciparum (isolate 3D7)) (UniProt Q8IBS5); assay: PfCDPK4 kinase inhibitors, biochemical, TCAMS library (AID 1159588; cut-off not given, nearly all actives have IC50 up to about 0.91 µM); settings: recombinant PfCDPK4, Kinase-Glo ATP depletion luminescence
Chain of Calcium-dependent protein kinase 4 (Plasmodium falciparum (isolate 3D7)) (Q8IBS5 whole entry, looked up): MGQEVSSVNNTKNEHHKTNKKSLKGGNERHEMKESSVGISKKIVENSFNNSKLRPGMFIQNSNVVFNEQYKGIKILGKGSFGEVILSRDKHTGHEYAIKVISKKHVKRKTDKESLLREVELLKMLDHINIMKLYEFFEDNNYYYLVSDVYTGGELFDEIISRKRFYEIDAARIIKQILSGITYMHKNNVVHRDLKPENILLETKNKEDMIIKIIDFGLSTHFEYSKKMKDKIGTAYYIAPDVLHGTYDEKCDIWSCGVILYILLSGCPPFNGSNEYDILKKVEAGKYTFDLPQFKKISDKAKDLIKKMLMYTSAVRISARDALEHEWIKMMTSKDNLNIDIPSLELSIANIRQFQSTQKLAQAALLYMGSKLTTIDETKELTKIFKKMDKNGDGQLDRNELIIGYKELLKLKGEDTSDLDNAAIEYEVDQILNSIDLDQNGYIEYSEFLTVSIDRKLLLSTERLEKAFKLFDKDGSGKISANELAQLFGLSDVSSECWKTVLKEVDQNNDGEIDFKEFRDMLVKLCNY

c1ccc(CCNCc2cccc(-c3ccc(CNc4ccc5ncccc5c4)cc3)c2)cc1
active: growth inhibition [4] 93%
inactive: growth inhibition [1] 27% | inhibition [2] 43% | inhibition [3] -2% | outcome [5] | outcome [6] | outcome [7] | outcome [8]

O=C(NC1CC1)c1ccc2cc(C(=O)N3Cc4ccccc4C(c4ccccc4)C3)ccc2c1 (stereo not drawn)
inactive: inhibition [2] -2% | inhibition [3] 1% | outcome [5] | outcome [6] | outcome [7] | outcome [8]
active: growth inhibition [1] 64% | growth inhibition [4] 97%

c1ccc2[nH]c(-c3ccc(-c4ccc(CNCCc5ccncc5)cc4)s3)nc2c1
inactive: inhibition [2] 28% | inhibition [3] -6% | outcome [5] | outcome [6] | outcome [7] | outcome [8]
active: growth inhibition [1] 98% | growth inhibition [4] 101%

COc1cc(NC(=O)c2c(-c3c(F)cccc3Cl)noc2C)c(OC)cc1Cl
inactive: growth inhibition [1] 17% | inhibition [2] -12% | inhibition [3] 5% | outcome [5] | outcome [6] | outcome [7] | outcome [8]
active: growth inhibition [4] 89%

COc1ccc(-c2cccc(NC(=O)c3cccs3)c2)cc1CN1CCCN(C)CC1
inactive: growth inhibition [1] 30% | inhibition [2] 17% | inhibition [3] 9% | outcome [5] | outcome [6] | outcome [7] | outcome [8]
active: growth inhibition [4] 100%

COc1cc(N)c(Cl)cc1C(=O)NCC1CCN(c2nc(C)cc(C)n2)CC1
inactive: inhibition [2] -6% | inhibition [3] 4% | outcome [5] | outcome [6] | outcome [7] | outcome [8]
active: growth inhibition [1] 95% | growth inhibition [4] 96%

O=C(N[C@H]1CCN(Cc2ccc(OCCN3CCNCC3)c3ccccc23)C1)c1ccc(Cl)c(Cl)c1
inactive: inhibition [3] -2% | outcome [5] | outcome [6] | outcome [7] | outcome [8]
active: growth inhibition [1] 99% | inhibition [2] 53% | growth inhibition [4] 100%

c1cc(CNCCc2ccncc2)cc(-c2ccc(-c3nc4ccccc4[nH]3)cc2)c1
inactive: inhibition [2] 28% | inhibition [3] 5% | outcome [5] | outcome [6] | outcome [7] | outcome [8]
active: growth inhibition [1] 97% | growth inhibition [4] 99%

NC(N)=NN=Cc1ccc2c(ccc3ccccc32)c1
active: growth inhibition [1] 68% | growth inhibition [4] 100%
inactive: inhibition [2] 9% | inhibition [3] 6% | outcome [5] | outcome [6] | outcome [7] | outcome [8]

COc1ccc(-c2ccc(NC(=O)c3ccc(C#N)cc3)cc2)cc1CNC(C)C
active: growth inhibition [4] 100%
inactive: growth inhibition [1] 38% | inhibition [2] 19% | inhibition [3] -3% | outcome [5] | outcome [6] | outcome [7] | outcome [8]

Cn1cc(CCNc2ccnc(N3CCC(c4ncc[nH]4)CC3)n2)c2ccccc21
inactive: growth inhibition [1] 5% | inhibition [2] 12% | inhibition [3] 3% | outcome [5] | outcome [6] | outcome [7] | outcome [8]
active: growth inhibition [4] 92%

Fc1ccc(-c2cncc(Nc3ccncc3)n2)cc1
active: growth inhibition [4] 88%
inactive: growth inhibition [1] 11% | inhibition [2] 8% | inhibition [3] -1% | outcome [5] | outcome [6] | outcome [7] | outcome [8]

C=CCn1c(SCc2c(C)noc2C)nc2scc(-c3cccs3)c2c1=O
inactive: growth inhibition [1] 34% | inhibition [2] 13% | inhibition [3] 0% | outcome [5] | outcome [6] | outcome [7] | outcome [8]
active: growth inhibition [4] 88%

CCc1ccc(CN2CCC(C(=O)Nc3ccc(-c4nc5ccccc5[nH]4)cc3)CC2)o1
inactive: inhibition [2] 29% | inhibition [3] -4% | outcome [5] | outcome [6] | outcome [7] | outcome [8]
active: growth inhibition [1] 94% | growth inhibition [4] 99%

CC(C)(C)c1cc(CN2CCN(Cc3ccccc3)CC2)cc(C(C)(C)C)c1O
inactive: growth inhibition [1] 0% | inhibition [2] 9% | inhibition [3] 0% | outcome [5] | outcome [6] | outcome [7] | outcome [8]
active: growth inhibition [4] 97%

COc1cc(N)c(Cl)cc1C(=O)NC1CCC(NCC2CCCCC2)CC1 (stereo not drawn)
inactive: inhibition [2] 18% | inhibition [3] 0% | outcome [5] | outcome [6] | outcome [7] | outcome [8]
active: growth inhibition [1] 85% | growth inhibition [4] 90%

Clc1cc2c(Nc3ccc(Oc4ccccc4)cc3)ccnc2cc1-c1ccc(CNCCN2CCOCC2)o1
active: growth inhibition [1] 89% | growth inhibition [4] 100%
inactive: inhibition [2] -2% | inhibition [3] -4% | outcome [5] | outcome [6] | outcome [7] | outcome [8]

CN1CCCC1CCCOC(=O)c1ccc(N)cc1 (stereo not drawn)
active: growth inhibition [4] 101%
inactive: growth inhibition [1] 2% | inhibition [2] 8% | inhibition [3] -2% | outcome [5] | outcome [6] | outcome [7] | outcome [8]

COc1ccc2c(c1)OC(C)(C)CC2=NOS(=O)(=O)c1ccc(C)cc1
active: growth inhibition [4] 97%
inactive: growth inhibition [1] 12% | inhibition [2] 10% | inhibition [3] 4% | outcome [5] | outcome [6] | outcome [7] | outcome [8]

Cc1ccc(C)c(CC(=O)N2CCC(n3c(C)nc4ccc(F)cc43)CC2)c1
inactive: inhibition [2] -2% | inhibition [3] 1% | outcome [5] | outcome [6] | outcome [7] | outcome [8]
active: growth inhibition [1] 99% | growth inhibition [4] 100%

Cc1ccc(Nc2nc(NN=Cc3ccc(-c4ccc([N+](=O)[O-])cc4)o3)nc(N3CCOCC3)n2)cc1Cl
active: growth inhibition [4] 95%
inactive: growth inhibition [1] 47% | inhibition [2] 12% | inhibition [3] -1% | outcome [5] | outcome [6] | outcome [7] | outcome [8]

CC[C@H]1CN(C/C=C/c2ccc(OC)cc2)CC[C@H]1CCCc1ccnc2ccc(O)cc12
active: growth inhibition [1] 72% | growth inhibition [4] 99%
inactive: inhibition [2] 24% | inhibition [3] 1% | outcome [5] | outcome [6] | outcome [7] | outcome [8]

CC[C@H](C)[C@@H](C(=O)N1CCOCC1)N1CC[C@H](NS(=O)(=O)CC(C)(C)c2ccc(Cl)cc2)C1=O
active: growth inhibition [1] 95% | growth inhibition [4] 101%
inactive: inhibition [2] -1% | inhibition [3] 1% | outcome [5] | outcome [6] | outcome [7] | outcome [8]

O=C(NCCCCN1CCC(c2cccc3ccccc23)CC1)c1ccc(NC(=O)c2ccc(Cl)cc2)cc1
inactive: growth inhibition [1] 39% | inhibition [2] 20% | inhibition [3] 2% | outcome [5] | outcome [6] | outcome [7] | outcome [8]
active: growth inhibition [4] 99%

C=CCn1c(=N)c(C(=O)NCc2ccc(F)cc2)cc2c(=O)n3cccc(C)c3nc21
active: growth inhibition [4] 92%
inactive: growth inhibition [1] 11% | inhibition [2] 16% | inhibition [3] -2% | outcome [5] | outcome [6] | outcome [7] | outcome [8]

CCCC(C)c1ccc(N2C(N)=NC(N)=NC2(C)C)cc1 (stereo not drawn)
inactive: growth inhibition [1] 7% | inhibition [3] 2% | outcome [5] | outcome [6] | outcome [7] | outcome [8]
active: inhibition [2] 51% | growth inhibition [4] 90%

O=C(/C=C/c1cccs1)NCC(NCCCNc1cc(=O)c2ccccc2[nH]1)c1cc(Br)cc(Br)c1 (stereo not drawn)
active: growth inhibition [1] 58% | growth inhibition [4] 100%
inactive: inhibition [2] 0% | inhibition [3] 0% | outcome [5] | outcome [6] | outcome [7] | outcome [8]

COc1cc(OC)c(NC(=O)C2c3ccccc3C(=O)N(CC(C)C)C2c2cccs2)cc1Cl (stereo not drawn)
inactive: inhibition [2] 9% | inhibition [3] -1% | outcome [5] | outcome [6] | outcome [7] | outcome [8]
active: growth inhibition [1] 100% | growth inhibition [4] 100%

COCCSc1nc2scc(C)c2c(=O)n1Cc1cccc(OC)c1
inactive: growth inhibition [1] 33% | inhibition [2] 0% | inhibition [3] -8% | outcome [5] | outcome [6] | outcome [7] | outcome [8]
active: growth inhibition [4] 92%

CC(C)NCC(O)COc1ccc(Cc2ccc(OCC(O)CNC(C)C)cc2)cc1 (stereo not drawn)
active: growth inhibition [4] 100%
inactive: growth inhibition [1] 18% | inhibition [2] -8% | inhibition [3] -5% | outcome [5] | outcome [6] | outcome [7] | outcome [8]

COc1ccc2nccc(NCC3(O)CCC(NCc4cc5c(cn4)OCCO5)CC3)c2n1 (stereo not drawn)
active: growth inhibition [4] 99%
inactive: growth inhibition [1] 23% | inhibition [2] 15% | inhibition [3] -3% | outcome [5] | outcome [6] | outcome [7] | outcome [8]

Oc1ccc(CCNc2nc(NCc3ccccc3-c3cccc(Cl)c3)nc(N3CCNCC3)n2)cc1
inactive: growth inhibition [1] 11% | inhibition [2] 15% | inhibition [3] -3% | outcome [5] | outcome [6] | outcome [7] | outcome [8]
active: growth inhibition [4] 84%

CC(C)(C)c1nn(-c2ccc(Cl)cc2)c2[nH]c(=O)c(CNCc3cccs3)cc12
active: growth inhibition [1] 77% | growth inhibition [4] 102%
inactive: inhibition [2] 5% | inhibition [3] 3% | outcome [5] | outcome [6] | outcome [7] | outcome [8]

COc1ccc2c(NN=Cc3ccccc3Cl)ccnc2c1
inactive: growth inhibition [1] 46% | inhibition [2] 10% | inhibition [3] -6% | outcome [5] | outcome [6] | outcome [7] | outcome [8]
active: growth inhibition [4] 99%

CN1CCN(c2ccc(-c3cccc(NC(=O)c4cccc(Cl)c4)c3)nn2)CC1
inactive: growth inhibition [1] 37% | inhibition [2] 5% | inhibition [3] -2% | outcome [5] | outcome [6] | outcome [7] | outcome [8]
active: growth inhibition [4] 94%

COc1ccc(NC(=O)CCNc2cc(C)nc(NCCOc3ccccc3)n2)cc1
active: growth inhibition [4] 96%
inactive: growth inhibition [1] 2% | inhibition [2] 0% | inhibition [3] -1% | outcome [5] | outcome [6] | outcome [7] | outcome [8]

Cc1cc2cc(/C=C/C(=O)NC3CCC(CCN4CCc5ccc(C#N)cc5CC4)CC3)ccc2[nH]1 (stereo not drawn)
active: growth inhibition [4] 85%
inactive: growth inhibition [1] 49% | inhibition [2] 6% | inhibition [3] -1% | outcome [5] | outcome [6] | outcome [7] | outcome [8]

NC(=O)c1sc(-n2cnc3ccc(OCC4CCNCC4)cc32)cc1OCc1ccccc1C(F)(F)F
active: growth inhibition [1] 62% | growth inhibition [4] 101%
inactive: inhibition [2] 18% | inhibition [3] -6% | outcome [5] | outcome [6] | outcome [7] | outcome [8]

COc1cc2nc(N3CCC(CNCc4ccc(-c5ccc(C(F)(F)F)cc5)cc4)CC3)nc(N)c2cc1OC
active: growth inhibition [1] 100% | inhibition [2] 99% | growth inhibition [4] 99%
inactive: inhibition [3] -4% | outcome [5] | outcome [6] | outcome [7] | outcome [8]

CN1CCN(c2cccc(-c3nnc(-c4ccc(OCC(=O)NCc5cccc(C(F)(F)F)c5)c([N+](=O)[O-])c4)o3)c2)CC1
active: growth inhibition [1] 72% | growth inhibition [4] 90%
inactive: inhibition [2] 25% | inhibition [3] 2% | outcome [5] | outcome [6] | outcome [7] | outcome [8]

CC(C)n1ncc2c(C(=O)N3CCCCCC3)cc(-c3ccccc3)nc21
active: growth inhibition [4] 97%
inactive: growth inhibition [1] 42% | inhibition [2] -12% | inhibition [3] 2% | outcome [5] | outcome [6] | outcome [7] | outcome [8]
